Results as given in ChEMBL document CHEMBL3433997, “St. Jude Leishmania screening dataset” (2016).

How the values were obtained:
Format in all cases: functional
[1] = target: Solute carrier family 2, facilitated glucose transporter member 1 (Homo sapiens) (UniProt P11166); assay: ST_JUDE_LEISH: Cytotoxicity at 2uM final concentration against transgenic Leishmania Mexicana promastigotes LmGLUT1 that are glucose transport deficient and complemented with the human glucose transporter GLUT1. Activity is measured by DNA content using SYBR green in vitro
Solute carrier family 2, facilitated glucose transporter member 1 (Homo sapiens), sequence (P11166 whole entry): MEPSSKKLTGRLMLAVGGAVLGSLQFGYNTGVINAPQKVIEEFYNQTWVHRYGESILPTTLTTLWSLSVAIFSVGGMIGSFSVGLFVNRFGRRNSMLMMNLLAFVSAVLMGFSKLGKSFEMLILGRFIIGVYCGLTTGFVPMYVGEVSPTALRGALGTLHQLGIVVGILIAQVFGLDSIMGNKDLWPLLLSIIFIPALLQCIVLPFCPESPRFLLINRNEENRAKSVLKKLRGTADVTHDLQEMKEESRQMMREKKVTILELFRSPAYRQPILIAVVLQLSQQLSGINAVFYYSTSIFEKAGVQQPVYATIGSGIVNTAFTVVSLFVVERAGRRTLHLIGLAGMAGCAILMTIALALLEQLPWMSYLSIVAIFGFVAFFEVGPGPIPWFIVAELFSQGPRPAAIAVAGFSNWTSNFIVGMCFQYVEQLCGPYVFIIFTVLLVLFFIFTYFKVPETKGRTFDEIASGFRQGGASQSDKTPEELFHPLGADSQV

[2] = target: Hexose transporter 1 (Plasmodium falciparum) (UniProt O97467); assay: ST_JUDE_LEISH: Cytotoxicity at 2uM final concentration against transgenic Leishmania Mexicana promastigotes LmPfHT that are glucose transport deficient and complemented with the Plasmodium falciparum hexose transporter. Activity is measured by DNA content using SYBR green in vitro
[3] = target: Glucose transporter (Leishmania mexicana) (UniProt O61059); assay: ST_JUDE_LEISH: Cytotoxicity at 2uM final concentration against transgenic Leishmania Mexicana promastigotes LmGT2 that are glucose transport deficient and complemented with the L. Mexicana glucose transporter 2. Activity is measured by DNA content using SYBR green in vitro

Compound	inhibition [1] [%]	inhibition [2] [%]	inhibition [3] [%]
CC1(C)NC(N)=NC(=N)N1OCCCOc1cc(Cl)cc(Cl)c1	4.4	7.49	2.47
CC(C)C[C@@H](NC(=O)NC1CCC(CCN2C3CCC2CC(OC(=O)C(CO)c2ccccc2)C3)CC1)C(O)(c1ccccc1)c1ccccc1 (stereo partly specified)	3.28	2.19	0.94
Cc1ccccc1OCCCN1CCN(CC(c2ccc(F)cc2)N2CCN(C(C)C)CC2)CC1 (stereo unspecified)	13.1	12.5	14.9
CN1CCC(NCc2ccc(-c3ccc(S(=O)(=O)NC4CCC4)s3)cc2)CC1	3.46	1.25	0.74
COc1cc(C(=O)Nc2nc3ccccc3[nH]2)ccc1OCC(=O)Nc1cccc(C(F)(F)F)c1	2.59	2.67	1.11
O=C(Nc1ccc(F)c(F)c1)c1ccc(CN2CCCN(Cc3cccc(F)c3)CC2)cc1	0.07	-0.34	1.29
CCN1CCCC1CN(Cc1ccc(-c2ccc(C(F)(F)F)cc2)cc1)C(=O)Cn1c(CCc2cccc(F)c2F)nc(=O)c2ccccc21 (stereo unspecified)	1.13	2.82	1.11
COc1cccc(NC(=O)[C@H](C)n2c(=O)[nH]c3ccccc3c2=O)c1	10.9	14.1	7.45
CC(C)(O)CC(C)(C)c1cc(Cl)ccc1O	6.46	5.76	4.82
O=C(Nc1cccc(CN2CCCN(Cc3ccc(O)cc3)CC2)c1)c1cccc(Cl)c1	12.2	13.4	11.7
CCC(CC)NCc1c(O)ccc2c(CNC(CC)CC)c(O)ccc12	-1.88	-0.71	-1.57
Cc1cc(N2CCCC2)nc(Nc2ccc(NC(=O)COc3ccccc3)cc2)n1	6.11	6.84	2.07
